Assay outcomes (PubChem BioAssay)
INS-1E GSIS act – primary screen for activators of insulin secretion dependent on glucose, INS-1E cells, GLuc reporter luminescence; INS-1E GLuc reporter insulin secretion, 2-3 h; activation, % at 16.6 µM; 0.61% of 370,000 active;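 active means lowest replicate activation of at least 40%, so every replicate reaches that level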;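 further: 0% = median of neutral control wells and 100% = median of IBMX positive control wells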
DENV2 CPE rescue – DENV2-induced cell death inhibition. 1.7% of 350,000 active. AID 651640. CPE inhibition, % at 9.99 µM. DENV2-infected cells, cytopathic effect rescue, plate reader; in the data active means CPE inhibition above about 20%, passing the limit was not always enough; inconclusive means no clear call, values can overlap the other calls; tested in BHK-21 cells;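 further: 0% = median of neutral control wells and 100% = median of positive control wells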
CaV13 ICDI inh – Disruptors of the CACNA1D IQ motif to Ca2+-dependent inactivation inhibitor domain association, primary screening, Förster resonance energy transfer in intact living …; AID 743397; HEK cells, CFP/YFP FRET ICDI-IQ, plate reader, 10 min; percent FRET-ratio fall versus neutral wells; inhibition, % at 12.3 µM; 0.098% of 340,000 active;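 active means mean replicate inhibition of at least 30% and at least 1% of replicates passing that level; inconclusive means only one of the two criteria is met; inactive means neither criterion is met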;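 further: 0% = median of the neutral control wells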
ERAP1 inh – blocks human ERAP1 aminopeptidase activity | AID 652197 | Q9NZ08 | inhibition, % at 10.7 µM | recombinant ERAP1, Leu-AMC fluorescence, 60 min | 0.15% of 340,000 active;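 active means mean replicate inhibition of at least 30%, or all replicates individually reaching that 30% level; inactive means mean below 30% and not every replicate reaching it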;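 further: 0% = neutral control wells and 100% = L-leucinethiol positive control wells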
rRNA inh HTS – selective bacterial rRNA inhibition in E. coli | 1.6% of 350,000 active | GFP signal change (wild-type ribosome), % (test concentration not listed) | E. coli WT GFP vs humanized-ribosome RFP mutants, fluorescence, 24 h; stronger effect = lower value; DMSO median 0, no signal -100;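 active means significant combined selectivity score with lowered wild-type GFP, culture density cut under 30%, mutant RFP and density less affected; inactive means any of these conditions unmet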
PGC1a acetyl inh – modulators of PGC1a acetylation. U2OS PGC1a acetylation, AlphaScreen anti-acetyl-lysine; with virally co-expressed GCN5 acetyltransferase. inhibition, % at 15.6 µM. AID 651687. 0.17% of 350,000 active;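 active means every replicate shows inhibition of at least 40%; inconclusive means mean inhibition at least 40% but some replicate below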;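 further: 0% = neutral control wells and 100% = positive control wells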
Active calls of the source: *. Most compounds without a hit are left out; they make up all but 3.2% or so of the library.

What do the screens show for `COc1ccc(OC)c(/C=N/NC(=O)c2[nH]ncc2Br)c1`?
INS-1E GSIS act: 22.4; DENV2 CPE rescue: 1.1; CaV13 ICDI inh: -20.0; ERAP1 inh: -2.1; rRNA inh HTS: 10.8; PGC1a acetyl inh: inconclusive

How did O=C(NNC(=O)c1ccccc1O)c1cc2ccccc2o1 do in these assays?
INS-1E GSIS act: -14.0; DENV2 CPE rescue: 3.7; CaV13 ICDI inh: -6.3; ERAP1 inh: -5.5; rRNA inh HTS: -30.7*; PGC1a acetyl inh: 2.8

What do the screens show for `COc1cccc2sc(N(CCCN(C)C)C(=O)c3sc4ccccc4c3Cl)nc12`?
INS-1E GSIS act: 17.0; DENV2 CPE rescue: -0.4; CaV13 ICDI inh: -4.6; ERAP1 inh: 2.6; rRNA inh HTS: -43.3*; PGC1a acetyl inh: 2.3

How did O=C(NCC[C@@H]1CC[C@@H](NC(=O)c2ccncc2)[C@@H](CO)O1)Nc1ccc(Cl)cc1 do in these assays?
INS-1E GSIS act: -8.6; DENV2 CPE rescue: -2.8; ERAP1 inh: 4.0; rRNA inh HTS: -53.4; PGC1a acetyl inh: -1.2

Results for CCOc1ccc(CC(=O)N/N=C(\C)c2cccnc2)cc1OCC ?
INS-1E GSIS act: 7.2; DENV2 CPE rescue: 78.4*; ERAP1 inh: 2.2; rRNA inh HTS: 1.4

What do the screens show for `COc1ccc(Cn2nnnc2CN(Cc2cc3cccc(C)c3[nH]c2=O)C2CCCC2)cc1`?
INS-1E GSIS act: -13.1; CaV13 ICDI inh: -9.0; ERAP1 inh: -0.4; rRNA inh HTS: 8.1; PGC1a acetyl inh: 29.8

Results for O=C(C[C@@H]1CC[C@@H]2[C@H](COC[C@H](O)CN2Cc2cc(F)ccc2F)O1)NCc1ccc(Cl)cc1 ?
INS-1E GSIS act: -17.7; DENV2 CPE rescue: 3.1; rRNA inh HTS: -12.1; PGC1a acetyl inh: 6.0

How did COCCNc1nc(Nc2ccccc2Cl)c2sccc2n1 do in these assays?
INS-1E GSIS act: -2.2; DENV2 CPE rescue: 38.0*; CaV13 ICDI inh: -4.1; ERAP1 inh: 1.8; rRNA inh HTS: -10.2

How did COC(=O)c1c(CC[C@@H](CO)NC(=O)N[C@@H](Cc2ccccc2)Cn2cc(C3(O)CCCC3)nn2)oc(C(=O)N2CCOCC2)c1C(=O)OC do in these assays?
DENV2 CPE rescue: -2.2; ERAP1 inh: -1.4; PGC1a acetyl inh: 11.4

What do the screens show for `C=C(C)n1c(=O)n(Cc2ccccc2C)c2ccccc21`?
INS-1E GSIS act: 39.2; DENV2 CPE rescue: -8.5; CaV13 ICDI inh: -13.6; ERAP1 inh: -3.6; rRNA inh HTS: -30.8*; PGC1a acetyl inh: 8.1

Results for Cc1ccc(/C=C2\SC(=S)N(CCCC(=O)Nc3cc(C)on3)C2=O)cc1 ?
INS-1E GSIS act: 10.0; DENV2 CPE rescue: inconclusive; ERAP1 inh: -1.1; rRNA inh HTS: 16.4; PGC1a acetyl inh: -2.6

What do the screens show for `COc1ccccc1NC(=O)N1CCCCN2[C@H](C1)[C@H](c1ccc(C#CC3CCCC3)cc1)[C@@H]2CO`?
INS-1E GSIS act: -11.2; DENV2 CPE rescue: 8.6; ERAP1 inh: 3.0; rRNA inh HTS: 1.8; PGC1a acetyl inh: -2.4

What do the screens show for `CC1(C(=O)NS(=O)(=O)c2ccccc2Cl)CCN1C(=O)C1(c2ccc(Cl)cc2)CC1` (stereo not given)?
INS-1E GSIS act: -0.8; DENV2 CPE rescue: -7.0; CaV13 ICDI inh: -4.0; ERAP1 inh: -0.7; rRNA inh HTS: 1.4; PGC1a acetyl inh: 0.5

Results for COc1ccc(S(=O)(=O)Cc2ccc(C(=O)NC3CC3)o2)cc1 ?
INS-1E GSIS act: -10.7; DENV2 CPE rescue: 24.5*; CaV13 ICDI inh: 4.0; ERAP1 inh: 0.1; rRNA inh HTS: 8.1; PGC1a acetyl inh: 6.2

How did COc1ccccc1C(=O)Nc1cccc(NC(C)=O)c1 do in these assays?
CaV13 ICDI inh: -8.4; PGC1a acetyl inh: 4.4

How did COCC#Cc1ccc2c(c1)O[C@H](CN(C)C(=O)Nc1ccccc1F)[C@@H](C)CN([C@@H](C)CO)S2(=O)=O do in these assays?
INS-1E GSIS act: -6.2; DENV2 CPE rescue: -4.5; ERAP1 inh: 6.2; rRNA inh HTS: -3.8; PGC1a acetyl inh: -8.9

What do the screens show for `O=C(O)c1cc(O)c2c(c1)C(=O)c1cccc(O)c1C2=O`?
DENV2 CPE rescue: 78.9*; CaV13 ICDI inh: -6.0; ERAP1 inh: 6.4; PGC1a acetyl inh: inconclusive

How did COCCCNC(=O)CN(CCc1ccccc1)S(=O)(=O)c1ccc(OC)cc1 do in these assays?
INS-1E GSIS act: 3.4; DENV2 CPE rescue: inconclusive; CaV13 ICDI inh: -5.3; ERAP1 inh: 0.3; rRNA inh HTS: -23.9*; PGC1a acetyl inh: 1.5

Results for O=C(NCCc1ccc(C(F)(F)F)cc1)C1CCC(=O)N(CCCc2ccccc2)C1 (stereo not given) ?
INS-1E GSIS act: -34.4; DENV2 CPE rescue: -2.0; CaV13 ICDI inh: -6.7; ERAP1 inh: 1.3; rRNA inh HTS: -45.7*; PGC1a acetyl inh: 7.4

How did O=C(NC1CCCCC1)C1CCN(c2ncccn2)CC1 do in these assays?
INS-1E GSIS act: -7.7; DENV2 CPE rescue: -2.3; CaV13 ICDI inh: -4.2; ERAP1 inh: -0.4; rRNA inh HTS: 3.0; PGC1a acetyl inh: 11.8

Results for C[C@H]1CN([C@@H](C)CO)C(=O)Cc2cc(NC(=O)c3ccncc3)ccc2O[C@H]1CN(C)S(=O)(=O)c1cn(C)cn1 ?
INS-1E GSIS act: 19.2; DENV2 CPE rescue: -11.2; ERAP1 inh: -0.2; rRNA inh HTS: 3.3; PGC1a acetyl inh: 0.4

How did CCOC(=O)Cn1c(-c2ccc(OC)cc2)c(-c2ccc(OC)cc2)nnc1=O do in these assays?
DENV2 CPE rescue: 6.8; CaV13 ICDI inh: -21.9; ERAP1 inh: 11.8; rRNA inh HTS: -22.0*; PGC1a acetyl inh: 8.8

How did COc1ccc2c3c([nH]c2c1)[C@@H](CO)N(C(=O)C1CCCC1)CC31CCN(C)CC1 do in these assays?
INS-1E GSIS act: 3.6; DENV2 CPE rescue: -7.4; ERAP1 inh: -0.7; rRNA inh HTS: 7.2

What do the screens show for `O=C(NC1CCCCC1)N[C@H]1C=C[C@@H](CC(=O)N2CCOCC2)O[C@@H]1CO`?
INS-1E GSIS act: 20.7; DENV2 CPE rescue: 107.9*; ERAP1 inh: 1.1; rRNA inh HTS: 1.9; PGC1a acetyl inh: 6.3

What do the screens show for `O=C(Nc1cc(F)ccc1F)N1CCCCN2[C@@H](CO)[C@H](c3ccc(-c4ccccc4)cc3)[C@@H]2C1`?
INS-1E GSIS act: -19.4; DENV2 CPE rescue: 12.1; ERAP1 inh: -2.2; rRNA inh HTS: -58.0; PGC1a acetyl inh: -11.6

Results for CC(C)c1ccccc1NC(=O)Cn1c(-c2ccccc2Cl)nc2ccccc21 ?
INS-1E GSIS act: -9.0; CaV13 ICDI inh: -3.1; PGC1a acetyl inh: 43.3*

What do the screens show for `Cc1ccc(S(=O)(=O)Nc2ccc3c(c2)C(=O)N([C@@H](C)CO)C[C@H](C)[C@@H](CN(C)S(=O)(=O)c2c(C)noc2C)OCCCC[C@@H](C)O3)cc1`?
INS-1E GSIS act: 3.4; DENV2 CPE rescue: -11.4; ERAP1 inh: -4.4; rRNA inh HTS: 0.4; PGC1a acetyl inh: 18.4
